Measurements taken from PubChem BioAssay AID1159580 (chemical genetic matrix, 2015).
Several values for one entry are separate records, joined by “and”; a condition that tells them apart may be missing. Equal values may be shown once. The campaign covered roughly 5,500 compounds. About 2,000 (36%) were called active. Another 18% or so got no clear call; they are omitted. No stated cut-off is given here; in the data, active means normalized growth mostly below about 0.91 (no sharp cut-off); inconclusive means no clear call, values can overlap the other calls; inactive means mostly above about 0.92. The list shows a part of the results.

Experiment: chemical genetic growth profiling, strain panel (AID 1159580);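 further: tested at 20 µM; growth read once vehicle control cultures reached saturation at 30 °C; 1 = growth at the plate median or of vehicle wells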
Details: S. cerevisiae deletion strains, growth OD

Measured: normalized growth

Oc1cccc2cccnc12
inactive: locus YHR079C, strain IRE1, stronger effect = lower value 0.908 | locus YJR066W, strain TOR1, stronger effect = lower value 0.871
active: locus YAL021C, strain ccr4, stronger effect = lower value 0.0769 | locus YAL026C, strain drs2, stronger effect = lower value 0.0625 | locus YAL030W, strain snc1, stronger effect = lower value 0.0718 | locus YBL061C, strain skt5, stronger effect = lower value 0.0722 | locus YBR009C, strain hhf1, stronger effect = lower value 0.0681 | locus YBR021W, strain FUR4, stronger effect = lower value 0.0928 | locus YBR023C, strain chs3, stronger effect = lower value 0.076 | locus YBR171W, strain sec66, stronger effect = lower value 0.076 | locus YBR229C, strain ROT2, stronger effect = lower value 0.0533 | locus YBR231C, strain swc5, stronger effect = lower value 0.0897 | locus YBR279W, strain paf1, stronger effect = lower value 0.0618 | locus YCL011C, strain gbp2, stronger effect = lower value 0.0567 | locus YCL016C, strain dcc1, stronger effect = lower value 0.229 | locus YCL029C, strain bik1, stronger effect = lower value 0.738 | locus YCL061C, strain MRC1, stronger effect = lower value 0.064 | locus YCL069W, strain vba3, stronger effect = lower value 0.0627 | locus YCR088W, strain abp1, stronger effect = lower value 0.0593 | locus YDL005C, strain med2, stronger effect = lower value 0.646 | locus YDL035C, strain GPR1, stronger effect = lower value 0.0493 | locus YDL040C, strain nat1, stronger effect = lower value 0.476 | locus YDL074C, strain BRE1, stronger effect = lower value 0.0979 | locus YDL101C, strain DUN1, stronger effect = lower value 0.869 | locus YDL134C, strain PPH21, stronger effect = lower value 0.0515 | locus YDL185W, strain tfp1, stronger effect = lower value 0.0598 | locus YDL192W, strain arf1, stronger effect = lower value 0.0601 | locus YDR001C, strain nth1, stronger effect = lower value 0.0574 | locus YDR069C, strain doa4, stronger effect = lower value 0.0712 | locus YDR101C, strain arx1, stronger effect = lower value 0.375 | locus YDR137W, strain rgp1, stronger effect = lower value 0.0843 | locus YDR159W, strain sac3, stronger effect = lower value 0.616 | locus YDR162C, strain NBP2, stronger effect = lower value 0.0547 | locus YDR195W, strain ref2 0.117 | locus YDR297W, strain sur2, stronger effect = lower value 0.0588 | locus YDR318W, strain mcm21, stronger effect = lower value 0.0646 | locus YDR334W, strain swr1, stronger effect = lower value 0.0621 | locus YDR335W, strain msn5, stronger effect = lower value 0.0595 | locus YDR388W, stronger effect = lower value 0.0582 | locus YDR392W, strain spt3, stronger effect = lower value 0.0932 | locus YDR502C, strain sam2, stronger effect = lower value 0.0651 | locus YEL003W, strain gim4, stronger effect = lower value 0.0548 | locus YEL037C, strain rad23, stronger effect = lower value 0.0582 | locus YEL061C, strain CIN8 (second series), stronger effect = lower value 0.0606 | locus YEL061C, strain CIN8, stronger effect = lower value 0.0683 | locus YER015W, strain faa2, stronger effect = lower value 0.0643 | locus YER016W, strain bim1, stronger effect = lower value 0.0729 | locus YER110C, stronger effect = lower value 0.107 | locus YER111C, strain swi4, stronger effect = lower value 0.0869 | locus YER155C, strain BEM2 (second series), stronger effect = lower value 0.0885 | locus YER155C, strain BEM2, stronger effect = lower value 0.503 | locus YER167W, strain BCK2, stronger effect = lower value 0.0575 | locus YFR010W, strain ubp6, stronger effect = lower value 0.0669 | locus YGL078C, strain dbp3, stronger effect = lower value 0.0567 | locus YGL086W, strain mad1, stronger effect = lower value 0.0544 | locus YGL167C, strain pmr1, stronger effect = lower value 0.113 | locus YGL173C, strain kem1, stronger effect = lower value 0.07 | locus YGL227W, strain vid30, stronger effect = lower value 0.0635 | locus YGL240W, strain doc1, stronger effect = lower value 0.0777 | locus YGL248W, strain PDE1, stronger effect = lower value 0.0532 | locus YGL253W, strain hxk2, stronger effect = lower value 0.0539 | locus YGR135W, strain pre9, stronger effect = lower value 0.0644 | locus YGR252W, strain gcn5, stronger effect = lower value 0.152 | locus YHR013C, strain ard1, stronger effect = lower value 0.105 | locus YHR027C, strain rpn1, stronger effect = lower value 0.0611 | locus YHR079C, strain IRE1 (second series), stronger effect = lower value 0.0905 | locus YHR094C, strain hxt1, stronger effect = lower value 0.0596 | locus YHR129C, strain ARP1, stronger effect = lower value 0.576 | locus YHR142W, strain chs7, stronger effect = lower value 0.0731 | locus YHR200W, strain rpn10, stronger effect = lower value 0.0598 | locus YIL066C, strain RNR3, stronger effect = lower value 0.156 | locus YIL073C, strain SPO22, stronger effect = lower value 0.0972 | locus YIL125W, strain kgd1, stronger effect = lower value 0.0587 | locus YIR030C, strain dcg1, stronger effect = lower value 0.0603 | locus YJL092W, strain hpr5, stronger effect = lower value 0.058 | locus YJL095W, strain BCK1 (second series), stronger effect = lower value 0.09 | locus YJL115W, strain asf1, stronger effect = lower value 0.0712 | locus YJL129C, strain trk1, stronger effect = lower value 0.0863 | locus YJL134W, strain LCB3, stronger effect = lower value 0.388 | locus YJL154C, strain vps35, stronger effect = lower value 0.0589 | locus YJL164C, strain tpk1, stronger effect = lower value 0.0791 | locus YJL166W, strain qcr8, stronger effect = lower value 0.0604 | locus YJL168C, strain set2, stronger effect = lower value 0.0577 | locus YJL187C, strain SWE1 (second series), stronger effect = lower value 0.057 | locus YJL187C, strain SWE1, stronger effect = lower value 0.101 | locus YJR043C, strain POL32, stronger effect = lower value 0.0576
0.165 (active) and 0.93 (inactive): locus YJL095W, strain BCK1, stronger effect = lower value
0.0533 (active) and 0.903 (inactive): locus YHR030C, strain SLT2, stronger effect = lower value
